Measured values published in PubChem BioAssay (EPA / NIEHS).
“And” between values parts separate entries of the source, which are not always exact repeats. Equal entries are not always repeated. The source made the active and inactive calls. How the source made its calls: active means hit-call score of the fitted dose curve at least 0.9, where 1 is the maximum; inactive means score below 0.9.

molecular target: Bile acid receptor (Homo sapiens) (UniProt Q96RI1); assay: ATG_IR1_CIS: Attagene CIS-FACTORIAL HepG2 Assay for human Nuclear Receptor Subfamily 1 Group H Member 4 (NR1H4), IR1 submotif (AID 2282946); details: IR1 reporter transcription, actives raise or lower the signal
Method in brief: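 Cells (human HepG2) carry transiently transfected cis-promoter reporter transcription units. Compounds are incubated 24 h, total RNA is reverse-transcribed and amplified, and labelled fragments are resolved by capillary electrophoresis. Curves use DMSO as baseline.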

Chain of Bile acid receptor (Homo sapiens) (Q96RI1 whole entry, looked up, the tested form may be a part): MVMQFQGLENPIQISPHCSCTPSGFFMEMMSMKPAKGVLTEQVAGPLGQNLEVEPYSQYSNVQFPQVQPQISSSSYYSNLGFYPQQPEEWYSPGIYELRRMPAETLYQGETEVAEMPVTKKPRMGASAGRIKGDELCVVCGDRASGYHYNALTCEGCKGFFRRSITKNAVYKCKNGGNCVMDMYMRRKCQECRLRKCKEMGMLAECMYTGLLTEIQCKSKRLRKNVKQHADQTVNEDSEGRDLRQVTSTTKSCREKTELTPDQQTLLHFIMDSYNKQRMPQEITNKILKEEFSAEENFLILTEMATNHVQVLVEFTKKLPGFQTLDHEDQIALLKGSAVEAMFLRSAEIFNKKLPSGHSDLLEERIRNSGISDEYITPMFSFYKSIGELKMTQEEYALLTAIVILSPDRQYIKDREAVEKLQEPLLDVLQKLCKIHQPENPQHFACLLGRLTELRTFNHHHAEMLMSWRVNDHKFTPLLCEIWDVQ

Structure (SMILES) | outcome | AC50
C=C(C)C(=O)OCCC(F)(F)C(F)(F)C(F)(F)C(F)(F)C(F)(C(F)(F)F)C(F)(F)F | inactive | –
CCCCCCCCCCCCCCCC[N+](C)(C)Cc1ccccc1 | – | 10.2 µM (active)
CC(C)(C)C(=O)CC(=O)C(F)(F)C(F)(F)C(F)(F)F | inactive | –
C(=C(c1ccccc1)c1ccccc1)c1ccccc1 | inactive | –
CCCCNc1ccccc1 | inactive | –
O=C(O)C(F)(F)C(F)(F)C(F)(F)F | inactive | –
FC(F)(F)C(F)(F)C(F)(F)N(C(F)(F)C(F)(F)C(F)(F)F)C(F)(F)C(F)(F)C(F)(F)F | inactive | –
O=S(=O)(OCC(F)F)C(F)(F)F | inactive | –
COC(OC(C)=O)c1ccccc1 (stereo not given) | inactive | –
FC(F)(Br)C(F)(F)C(F)(F)C(F)(F)C(F)(F)C(F)(F)Br | inactive | –
O=C(O)C(F)(OC(F)(F)C(F)(OC(F)(F)C(F)(F)C(F)(F)F)C(F)(F)F)C(F)(F)F (stereo not given) | inactive | –
O=C(O)C(F)(F)C(F)(F)C(F)(F)C(F)(F)C(F)(F)C(F)(F)C(F)(F)C(F)(F)C(F)(F)C(F)(F)C(F)(F)C(F)(F)C(F)(F)F | inactive | –
O=C(O)C(F)(F)C(F)(F)C(F)(F)C(F)(F)C(F)(F)C(F)(F)C(F)(F)C(F)(F)C(F)(F)C(F)F | inactive | –
O=C(O)C(F)(F)C(F)(F)C(F)F | inactive | –
CCCCCCOC(=O)c1ccccc1O | inactive | –
NC(=O)C(F)(F)C(F)(F)C(F)(F)C(F)(F)F | inactive | –
FC(F)(F)C(F)(F)C(F)(F)C(F)(F)C(F)(F)C(F)(F)CC1CO1 (stereo not given) | inactive | –

Structure (SMILES) | outcome | AC50
FC1CC(F)(F)C(F)(F)C1(F)F (stereo not given) | inactive | –
CCCCOc1ccc(N)cc1 | inactive | –
O=C(O)C(F)(F)C(F)(F)C(F)(F)C(F)(F)C(F)(F)C(F)(F)C(F)(F)C(F)(F)Cl | inactive | –
CC(Cc1ccc(O)c(O)c1)C(C)Cc1ccc(O)c(O)c1 (stereo not given) | inactive | –
FC(F)(F)C(F)(F)C(F)(F)C(F)(F)C(F)(F)C(F)(F)C(F)(F)I | inactive | –
CCCCOCCOCCOC(=O)CCCCC(=O)OCCOCCOCCCC | inactive | –
OCCCC(F)(F)C(F)(F)C(F)(F)C(F)(F)C(F)(F)C(F)(F)C(F)(F)F | inactive | –
CNC(=S)NC | inactive | –
[Co] | inactive | –
C=CC(F)(F)C(F)(F)C(F)(F)C(F)(F)C(F)(F)C(F)(F)C(F)(F)C(F)(F)C=C | inactive | –
CCC(=O)OCCc1ccccc1 | inactive | –
CC/C=C\CCOC(=O)c1ccccc1 | inactive | –
O=C(C=Cc1ccccc1)OCC=Cc1ccccc1 | inactive | –
CCCCCCCOC(=O)c1ccccc1C(=O)OCCCCCCC | inactive | –
OCCCC(F)(F)C(F)(F)C(F)(F)F | inactive | –
CCCCCCC(C)OC(=O)CCCCC(=O)OC(C)CCCCCC (stereo not given) | inactive | –
OCC(F)(F)C(F)(F)C(F)(F)F | inactive | –

tested on: not listed separately; assay: ATG_GRE_CIS: Attagene CIS-FACTORIAL HepG2 Assay for human Glucocorticoid Response Elements (GRE) (AID 2282947); details: HepG2 GRE cis-reporter, Attagene multiplex mRNA; actives raise or lower the signal
Method in brief: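 Transient MRTU transfection of human HepG2 liver cells; cis-regulated reporters report endogenous factors. 24 h dosing → RNA isolation → RT-PCR → 6-FAM primer extension → HpaI cut → CE fragment analysis. Bidirectional fit, DMSO negative control.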

Structure (SMILES) | outcome
CCCCCCCCCCCCCCCC[N+](C)(C)Cc1ccccc1 | inactive
CC(C)(C)C(=O)CC(=O)C(F)(F)C(F)(F)C(F)(F)F | inactive
C(=C(c1ccccc1)c1ccccc1)c1ccccc1 | inactive
CCCCNc1ccccc1 | inactive
COC(OC(C)=O)c1ccccc1 (stereo not given) | inactive
FC(F)(Br)C(F)(F)C(F)(F)C(F)(F)C(F)(F)C(F)(F)Br | inactive
O=C(O)C(F)(OC(F)(F)C(F)(OC(F)(F)C(F)(F)C(F)(F)F)C(F)(F)F)C(F)(F)F (stereo not given) | inactive
O=C(O)C(F)(F)C(F)(F)C(F)(F)C(F)(F)C(F)(F)C(F)(F)C(F)(F)C(F)(F)C(F)(F)C(F)(F)C(F)(F)C(F)(F)C(F)(F)F | inactive
FC(F)(F)C(F)(F)C(F)(F)C(F)(F)C(F)(F)C(F)(F)CC1CO1 (stereo not given) | inactive
CCCCOc1ccc(N)cc1 | inactive
CC(Cc1ccc(O)c(O)c1)C(C)Cc1ccc(O)c(O)c1 (stereo not given) | inactive
FC(F)(F)C(F)(F)C(F)(F)C(F)(F)C(F)(F)C(F)(F)C(F)(F)I | inactive
CCCCOCCOCCOC(=O)CCCCC(=O)OCCOCCOCCCC | inactive
CNC(=S)NC | inactive
[Co] | inactive
C=CC(F)(F)C(F)(F)C(F)(F)C(F)(F)C(F)(F)C(F)(F)C(F)(F)C(F)(F)C=C | inactive
CCC(=O)OCCc1ccccc1 | inactive
CC/C=C\CCOC(=O)c1ccccc1 | inactive
O=C(C=Cc1ccccc1)OCC=Cc1ccccc1 | inactive
CCCCCCCOC(=O)c1ccccc1C(=O)OCCCCCCC | inactive
OCCCC(F)(F)C(F)(F)C(F)(F)F | inactive
CCCCCCC(C)OC(=O)CCCCC(=O)OC(C)CCCCCC (stereo not given) | inactive

tested on: not listed separately; assay: ATG_ISRE_CIS: Attagene CIS-FACTORIAL HepG2 Assay for human Interferon Regulatory Factor 1 (IRF1) binding to an Interferon-Stimulated Response Element (ISRE) (AID 2282948); details: HepG2 ISRE cis-reporter (Attagene), mRNA transcription readout; actives raise or lower the signal
Method in brief: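 HepG2 cells transiently transfected with multiplexed cis-promoter reporter units; after 24 h compound exposure, reporter mRNA quantified by RT-PCR, FAM labelling, HpaI digestion and capillary electrophoresis. Bidirectional fit versus DMSO baseline.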

Structure (SMILES) | outcome | AC50
C=C(C)C(=O)OCCC(F)(F)C(F)(F)C(F)(F)C(F)(F)C(F)(C(F)(F)F)C(F)(F)F | inactive | –
CCCCCCCCCCCCCCCC[N+](C)(C)Cc1ccccc1 | – | 47.6 µM (active)
CC(C)(C)C(=O)CC(=O)C(F)(F)C(F)(F)C(F)(F)F | inactive | –
C(=C(c1ccccc1)c1ccccc1)c1ccccc1 | inactive | –
CCCCNc1ccccc1 | inactive | –
O=C(O)C(F)(F)C(F)(F)C(F)(F)F | inactive | –
FC(F)(F)C(F)(F)C(F)(F)N(C(F)(F)C(F)(F)C(F)(F)F)C(F)(F)C(F)(F)C(F)(F)F | inactive | –
O=S(=O)(OCC(F)F)C(F)(F)F | inactive | –
COC(OC(C)=O)c1ccccc1 (stereo not given) | inactive | –
FC(F)(Br)C(F)(F)C(F)(F)C(F)(F)C(F)(F)C(F)(F)Br | inactive | –
O=C(O)C(F)(OC(F)(F)C(F)(OC(F)(F)C(F)(F)C(F)(F)F)C(F)(F)F)C(F)(F)F (stereo not given) | inactive | –
O=C(O)C(F)(F)C(F)(F)C(F)(F)C(F)(F)C(F)(F)C(F)(F)C(F)(F)C(F)(F)C(F)(F)C(F)(F)C(F)(F)C(F)(F)C(F)(F)F | inactive | –
O=C(O)C(F)(F)C(F)(F)C(F)(F)C(F)(F)C(F)(F)C(F)(F)C(F)(F)C(F)(F)C(F)(F)C(F)F | – | 27.1 µM (active)
O=C(O)C(F)(F)C(F)(F)C(F)F | inactive | –
CCCCCCOC(=O)c1ccccc1O | inactive | –
NC(=O)C(F)(F)C(F)(F)C(F)(F)C(F)(F)F | inactive | –
FC(F)(F)C(F)(F)C(F)(F)C(F)(F)C(F)(F)C(F)(F)CC1CO1 (stereo not given) | inactive | –

Structure (SMILES) | outcome | AC50
FC1CC(F)(F)C(F)(F)C1(F)F (stereo not given) | inactive | –
CCCCOc1ccc(N)cc1 | inactive | –
O=C(O)C(F)(F)C(F)(F)C(F)(F)C(F)(F)C(F)(F)C(F)(F)C(F)(F)C(F)(F)Cl | – | 32.1 µM (active) and 50 µM (active)
CC(Cc1ccc(O)c(O)c1)C(C)Cc1ccc(O)c(O)c1 (stereo not given) | inactive | –
FC(F)(F)C(F)(F)C(F)(F)C(F)(F)C(F)(F)C(F)(F)C(F)(F)I | inactive | –
CCCCOCCOCCOC(=O)CCCCC(=O)OCCOCCOCCCC | inactive | –
OCCCC(F)(F)C(F)(F)C(F)(F)C(F)(F)C(F)(F)C(F)(F)C(F)(F)F | inactive | –
CNC(=S)NC | inactive | –
[Co] | inactive | –
C=CC(F)(F)C(F)(F)C(F)(F)C(F)(F)C(F)(F)C(F)(F)C(F)(F)C(F)(F)C=C | inactive | –
CCC(=O)OCCc1ccccc1 | inactive | –
CC/C=C\CCOC(=O)c1ccccc1 | inactive | –
O=C(C=Cc1ccccc1)OCC=Cc1ccccc1 | inactive | –
CCCCCCCOC(=O)c1ccccc1C(=O)OCCCCCCC | inactive | –
OCCCC(F)(F)C(F)(F)C(F)(F)F | inactive | –
CCCCCCC(C)OC(=O)CCCCC(=O)OC(C)CCCCCC (stereo not given) | inactive | –
OCC(F)(F)C(F)(F)C(F)(F)F | inactive | –
